According to PubChem BioAssay (EPA / NIEHS):
Calls of active or inactive are those of the source. The calls were made as follows: active = hit-call score of the fitted dose curve at least 0.9, where 1 is the maximum; inactive = score below 0.9.

Experiments:
Settings in all cases: mRNA level, 48 h; actives raise or lower the signal
[1] = read-out: 3-Hydroxy-3-Methylglutaryl-CoA Synthase 2 (HMGCS2), HMGCS2 (gene 3158); experiment: LTEA_HepaRG_HMGCS2: Life Technologies and Expression Analysis (LTEA) Assay for 3-Hydroxy-3-Methylglutaryl-CoA Synthase 2 (HMGCS2) using HepaRG (AID 2283504)
Summary of the method: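 qRT-PCR read-out of HMGCS2 transcript, normalised to three housekeeping genes, in HepaRG cells after 48 h chemical exposure. Eight-point curves from 100 uM, half-log dilutions, 0.5% DMSO vehicle; gain or loss fitted relative to DMSO baseline.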

HGF (gene 3082) = experiment: LTEA_HepaRG_HGF: Life Technologies and Expression Analysis (LTEA) Assay for Hepatocyte Growth Facto (HGF) using HepaRG (AID 2283505)
Summary of the method: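 HepaRG, 48 h dosing, 8-pt half-log series from 100 uM in 0.5% DMSO, duplicates. Readout: TaqMan qRT-PCR of HGF mRNA, housekeeping-normalized; bidirectional curve fit vs DMSO baseline.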

[2] = read-out: Intercellular Adhesion Molecule 1 (ICAM1), ICAM1 (gene 3383); experiment: LTEA_HepaRG_ICAM1: Life Technologies and Expression Analysis (LTEA) Assay for Intercellular Adhesion Molecule 1 (ICAM1) using HepaRG (AID 2283507)
Summary of the method: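 HepaRG, 48 h exposure, 8-pt half-log series from 100 uM, 0.5% DMSO vehicle, duplicates. Readout: TaqMan qRT-PCR mRNA, housekeeping-normalized (ACTB/GAPDH/POLR2A). Bidirectional curve fit vs DMSO baseline.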

[3] = read-out: Insulin-like growth factor-binding protein 1 (IGFBP1), IGFBP1 (gene 3484); experiment: LTEA_HepaRG_IGFBP1: Life Technologies and Expression Analysis (LTEA) Assay for Insulin-like growth factor-binding protein 1 (IGFBP1) using HepaRG (AID 2283508)
Summary of the method: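 qRT-PCR mRNA read-out (TaqMan, Fluidigm array), normalised to three housekeeping genes; HepaRG cells, 48 h exposure, 8-pt half-log series from 100 uM, 0.5% DMSO vehicle; bidirectional curve fit vs DMSO baseline.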

[4] = read-out: Interleukin 6 (IL6), IL6 (gene 3569); experiment: LTEA_HepaRG_IL6: Life Technologies and Expression Analysis (LTEA) Assay for Interleukin 6 (IL6) using HepaRG (AID 2283509)
Summary of the method: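 qRT-PCR read-out of IL6 transcript, normalized to three housekeeping genes, after 48 h chemical exposure of HepaRG cells; 8-point half-log series, top 100 uM, 0.5% DMSO vehicle. Bidirectional curve fitting against DMSO baseline.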

[5] = read-out: Interleukin 6 Receptor (IL6R), IL6R (gene 3570); experiment: LTEA_HepaRG_IL6R: Life Technologies and Expression Analysis (LTEA) Assay for Interleukin 6 Receptor (IL6R) using HepaRG (AID 2283510)
Summary of the method: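 HepaRG, 48 h exposure, 8-pt half-log series, top 100 uM, 0.5% DMSO vehicle, duplicates. Read-out: TaqMan qRT-PCR of IL6R transcript, housekeeping-gene normalized. Gain or loss fitted relative to DMSO baseline.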

[6] = read-out: Potassium channel subfamily K member 1 (KCNK1), KCNK1 (gene 3775); experiment: LTEA_HepaRG_KCNK1: Life Technologies and Expression Analysis (LTEA) Assay for Potassium channel subfamily K member 1 (KCNK1) using HepaRG (AID 2283511)
Summary of the method: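 HepaRG, 48 h exposure, 8-pt half-log series top 100 uM, 0.5% DMSO vehicle, duplicates. Readout: KCNK1 transcript by qRT-PCR (Fluidigm array), housekeeping-normalized; bidirectional curve fit relative to DMSO baseline.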

[7] = read-out: Keratin 19 (KRT19), KRT19 (gene 3880); experiment: LTEA_HepaRG_KRT19: Life Technologies and Expression Analysis (LTEA) Assay for Keratin 19 (KRT19) using HepaRG (AID 2283512)
Summary of the method: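 HepaRG, 48 h chemical exposure, 8-pt half-log CRC from 100 uM, 0.5% DMSO vehicle, duplicates. Readout: TaqMan qRT-PCR of KRT19 mRNA, housekeeping-normalized (ACTB/GAPDH/POLR2A). Bidirectional fit vs DMSO baseline.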

[8] = read-out: JUN Transcription Factor, JUN (gene 3725); experiment: LTEA_HepaRG_JUN: Life Technologies and Expression Analysis (LTEA) Assay for JUN Transcription Factor using HepaRG (AID 2283513)
Summary of the method: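 HepaRG, 48 h exposure, 8-pt half-log series top 100 uM, 0.5% DMSO, duplicate. JUN mRNA by qRT-PCR (Fluidigm), housekeeping-normalized (ACTB/GAPDH/POLR2A); bidirectional curve fit vs DMSO baseline.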

[9] = read-out: Lipase C (LIPC), LIPC (gene 3990); experiment: LTEA_HepaRG_LIPC: Life Technologies and Expression Analysis (LTEA) Assay for Lipase C (LIPC) using HepaRG (AID 2283514)
Summary of the method: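 HepaRG, 48 h exposure, 8-pt half-log series from 100 uM in 0.5% DMSO, duplicates. Readout: LIPC mRNA by Fluidigm qRT-PCR, housekeeping-normalized (ACTB/GAPDH/POLR2A). Gain or loss fitted bidirectionally against DMSO baseline.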

[10] = read-out: matrix metalloproteinase-10 (MMP10), MMP10 (gene 4319); experiment: LTEA_HepaRG_MMP10: Life Technologies and Expression Analysis (LTEA) Assay for matrix metalloproteinase-10 (MMP10) using HepaRG (AID 2283517)
Summary of the method: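 Transcript levels come from Fluidigm qRT-PCR normalized to three housekeeping genes, with curves fitted bidirectionally against 0.5% DMSO. Human HepaRG cells were dosed for 48 hours at concentrations up to 100 uM.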

MYC, MYC (gene 4609) = experiment: LTEA_HepaRG_MYC: Life Technologies and Expression Analysis (LTEA) Assay for MYC using HepaRG (AID 2283518)
Summary of the method: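 qRT-PCR read-out of MYC transcript (Fluidigm TaqMan, housekeeping-normalized) after 48 h chemical exposure of HepaRG cells; eight concentrations, top 100 uM, half-log steps. Bidirectional curve fitting against 0.5% DMSO vehicle baseline.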

[11] = read-out: matrix metalloproteinase-3 (MMP3), MMP3 (gene 4314); experiment: LTEA_HepaRG_MMP3: Life Technologies and Expression Analysis (LTEA) Assay for matrix metalloproteinase-3 (MMP3) using HepaRG (AID 2283519)
Summary of the method: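 qRT-PCR read-out of MMP3 mRNA (normalised to three housekeeping genes) in HepaRG liver cells after 48 h chemical exposure; 8-point half-log series, top 100 uM, 0.5% DMSO vehicle. Bidirectional curve fitting against DMSO baseline.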

[12] = read-out: Paternally Expressed 10 (PEG10), PEG10 (gene 23089); experiment: LTEA_HepaRG_PEG10: Life Technologies and Expression Analysis (LTEA) Assay for Paternally Expressed 10 (PEG10) using HepaRG (AID 2283520);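 as to AC50: PEG10 transcript by qRT-PCR normalised to ACTB GAPDH and POLR2A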
Summary of the method: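 qRT-PCR read-out: PEG10 mRNA normalised to three housekeeping genes, fitted bidirectionally against 0.5% DMSO vehicle. HepaRG cells received test chemicals for 48 h in serum-free induction medium, 8 points, top 100 uM, half-log steps.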

[13] = read-out: Nuclear factor NF-kappa-B p105 subunit (Homo sapiens) (UniProt P19838); experiment: LTEA_HepaRG_NFKB1: Life Technologies and Expression Analysis (LTEA) Assay for Nuclear Factor Kappa B Subunit 1 (NFKB1) using HepaRG (AID 2283521)
Summary of the method: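 Differentiated human HepaRG cells were exposed for 48 h in serum-free induction medium to eight concentrations (top 100 uM, half-log steps, 0.5% DMSO), in duplicate. NFKB1 mRNA was measured by TaqMan qRT-PCR, normalized to ACTB/GAPDH/POLR2A, and fitted bidirectionally against DMSO.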

[14] = read-out: Protein phosphatase 2A (PPP2R4), PTPA (gene 5524); experiment: LTEA_HepaRG_PPP2R4: Life Technologies and Expression Analysis (LTEA) Assay for Protein phosphatase 2A (PPP2R4) using HepaRG (AID 2283522)
Summary of the method: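 HepaRG, 48 h exposure, 8-pt half-log series from 100 uM, 0.5% DMSO vehicle, duplicates. Readout: PPP2R4 mRNA, Fluidigm qRT-PCR, housekeeping-normalized. Bidirectional curve fit vs DMSO baseline.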

[15] = read-out: Phosphatase and tensin (PTEN), PTEN (gene 5728); experiment: LTEA_HepaRG_PTEN: Life Technologies and Expression Analysis (LTEA) Assay for Phosphatase and tensin (PTEN) using HepaRG (AID 2283523)
Summary of the method: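 HepaRG, 48 h exposure, 8-pt half-log series from 100 uM top, 0.5% DMSO vehicle, duplicates. Readout: Fluidigm qRT-PCR of PTEN transcript; housekeeping normalization (ACTB, GAPDH, POLR2A). Gain or loss fitted relative to DMSO baseline.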

[16] = read-out: solute carrier (SLC22A1), SLC22A1 (gene 6580); experiment: LTEA_HepaRG_SLC22A1: Life Technologies and Expression Analysis (LTEA) Assay for solute carrier (SLC22A1) using HepaRG (AID 2283524)
Summary of the method: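 qRT-PCR readout (TaqMan, Fluidigm arrays) of SLC22A1 transcript, normalized to three housekeeping genes; bidirectional curve fit relative to 0.5% DMSO vehicle. Differentiated human HepaRG cells, 48 h chemical exposure, top concentration 100 uM, half-log steps, eight points.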

[17] = read-out: NAD(P)H dehydrogenase [quinone] 1 (NQO1), NQO1 (gene 1728); experiment: LTEA_HepaRG_NQO1: Life Technologies and Expression Analysis (LTEA) Assay for NAD(P)H dehydrogenase [quinone] 1 (NQO1) using HepaRG (AID 2283526)
Summary of the method: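 qRT-PCR read-out (Fluidigm TaqMan), normalized to three housekeeping genes, after 48 h chemical exposure of HepaRG cells. Concentrations: eight points, top 100 uM, half-log steps, 0.5% DMSO vehicle. Gain or loss of signal fitted relative to DMSO.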

[18] = read-out: succinate dehydrogenase complex iron sulfur subunit B (SDHB), SDHB (gene 6390); experiment: LTEA_HepaRG_SDHB: Life Technologies and Expression Analysis (LTEA) Assay for succinate dehydrogenase complex iron sulfur subunit B (SDHB) using HepaRG (AID 2283528)
Summary of the method: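 HepaRG, 48 h exposure, 8-pt half-log series from 100 uM in 0.5% DMSO, duplicates. Readout: SDHB mRNA by Fluidigm qRT-PCR vs housekeeping genes; bidirectional fit relative to DMSO.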

Measured: AC50

Chain of Nuclear factor NF-kappa-B p105 subunit (Homo sapiens) (P19838 whole entry, looked up): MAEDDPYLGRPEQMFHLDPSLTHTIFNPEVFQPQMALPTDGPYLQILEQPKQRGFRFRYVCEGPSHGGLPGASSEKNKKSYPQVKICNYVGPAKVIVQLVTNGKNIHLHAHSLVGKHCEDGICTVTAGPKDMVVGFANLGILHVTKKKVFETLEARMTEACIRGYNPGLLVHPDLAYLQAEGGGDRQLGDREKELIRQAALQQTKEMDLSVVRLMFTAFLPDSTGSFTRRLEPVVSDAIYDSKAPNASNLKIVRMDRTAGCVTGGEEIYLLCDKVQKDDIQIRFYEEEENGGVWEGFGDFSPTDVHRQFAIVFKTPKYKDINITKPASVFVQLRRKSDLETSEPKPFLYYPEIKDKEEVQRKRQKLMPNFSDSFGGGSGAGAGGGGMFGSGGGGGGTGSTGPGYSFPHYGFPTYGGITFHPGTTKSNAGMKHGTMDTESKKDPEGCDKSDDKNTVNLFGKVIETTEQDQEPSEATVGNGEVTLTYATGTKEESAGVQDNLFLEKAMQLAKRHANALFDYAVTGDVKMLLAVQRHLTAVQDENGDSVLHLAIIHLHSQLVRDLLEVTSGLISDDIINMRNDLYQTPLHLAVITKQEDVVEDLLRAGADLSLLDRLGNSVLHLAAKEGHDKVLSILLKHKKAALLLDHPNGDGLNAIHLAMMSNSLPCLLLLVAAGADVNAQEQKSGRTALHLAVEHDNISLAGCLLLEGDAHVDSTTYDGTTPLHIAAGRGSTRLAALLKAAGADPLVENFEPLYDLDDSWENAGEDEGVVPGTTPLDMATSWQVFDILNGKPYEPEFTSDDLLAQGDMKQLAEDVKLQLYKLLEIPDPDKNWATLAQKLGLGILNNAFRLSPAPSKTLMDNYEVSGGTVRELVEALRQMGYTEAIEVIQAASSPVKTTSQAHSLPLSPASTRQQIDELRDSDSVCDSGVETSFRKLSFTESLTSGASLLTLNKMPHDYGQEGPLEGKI

CCOP(=S)(OCC)Oc1nc(Cl)c(Cl)cc1Cl
inactive: [1] | HGF (gene 3082) | [2] | [3] | [4] | [5] | [6] | [7] | [8] | [9] | [10] | MYC, MYC (gene 4609) | [11] | [12] | [13] | [14] | [15] | [16] | [17] | [18]

C[C@@H]1C[C@@H]([C@H](O)CC2CC(=O)NC(=O)C2)C(=O)[C@@H](C)C1
active: [1] 27 µM | HGF (gene 3082) 71.7 µM | [2] 11.9 µM | [3] 22.3 µM | [4] 11.8 µM | [6] 12.2 µM | [7] 12.5 µM | [8] 30 µM | [9] 20 µM | MYC, MYC (gene 4609) 13.9 µM | [11] 83.3 µM | [12] 2.39 µM | [13] 17.6 µM | [14] 0.636 µM | [15] 87.6 µM | [16] 8.29 µM | [17] 29.3 µM | [18] 50 µM
inactive: [5] | [10]

ClC1(Cl)C2(Cl)C3(Cl)C4(Cl)C(Cl)(Cl)C5(Cl)C3(Cl)C1(Cl)C5(Cl)C24Cl (centres undefined)
inactive: [1] | HGF (gene 3082) | [2] | [3] | [4] | [5] | [6] | [7] | [8] | [9] | [10] | MYC, MYC (gene 4609) | [11] | [12] | [14] | [15] | [16] | [17] | [18]

CC(C)(c1ccccc1)c1ccc(O)c(C(C)(C)c2ccccc2)c1
active: [1] 71.5 µM | [2] 50 µM | [9] 61.7 µM | MYC, MYC (gene 4609) 50 µM | [16] 65.4 µM
inactive: HGF (gene 3082) | [3] | [4] | [5] | [6] | [7] | [8] | [10] | [11] | [12] | [13] | [14] | [15] | [17] | [18]
